Results on 24 molecules are retold here after PubChem BioAssay.

What is called inhibition is the change of the read-out against control, counted positive when it falls.

Experiment [1] can be described thus: StAR promoter reporter inhibitors, counter-screen for LRH-1 inverse agonist project, cell-based, luminescence, high throughput (AID 651611). As to conditions: StAR promoter luciferase reporter counterscreen, at 3.6 µM, hits give high values.
Experiment [2] has as its target Nuclear receptor subfamily 5 group A member 2 (Homo sapiens) (UniProt O00482). The experiment in a line: NR5A2 activity suppression in reporter cells – cell-based, luminescence, confirmation (AID 651613; in the data active = inhibition above about 42%;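 also: HEK293T cells co-transfected with LRH-1 and StAR promoter luciferase reporter; 0% = vehicle wells and 100% = parental cells lacking receptor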). As to conditions: cell-based LRH-1 luciferase reporter, inverse agonism; at 3.6 µM; hits give high values. In general terms: In a reporter assay the amount or activity of a reporter protein is the signal.

The target of experiment [3] is Steroidogenic factor 1 (Homo sapiens) (UniProt Q13285). The experiment in a line: inverse agonism at SF1 nuclear receptor – cell-based, luminescence, high throughput, counter-screen for LRH-1 inverse agonist project (AID 651614; in the data active = inhibition above about 44%;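 also: cells cotransfected with StAR promoter reporter and SF1 expression vector; 0% = vehicle on cells with receptor and 100% = vehicle on cells lacking receptor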). The note with it: cell-based SF1 luciferase reporter, at 3.6 µM, hits give high values. On the technique in general: Counterscreens check selectivity or assay interference.
Chain of Steroidogenic factor 1 (Homo sapiens) (Q13285 whole entry, looked up): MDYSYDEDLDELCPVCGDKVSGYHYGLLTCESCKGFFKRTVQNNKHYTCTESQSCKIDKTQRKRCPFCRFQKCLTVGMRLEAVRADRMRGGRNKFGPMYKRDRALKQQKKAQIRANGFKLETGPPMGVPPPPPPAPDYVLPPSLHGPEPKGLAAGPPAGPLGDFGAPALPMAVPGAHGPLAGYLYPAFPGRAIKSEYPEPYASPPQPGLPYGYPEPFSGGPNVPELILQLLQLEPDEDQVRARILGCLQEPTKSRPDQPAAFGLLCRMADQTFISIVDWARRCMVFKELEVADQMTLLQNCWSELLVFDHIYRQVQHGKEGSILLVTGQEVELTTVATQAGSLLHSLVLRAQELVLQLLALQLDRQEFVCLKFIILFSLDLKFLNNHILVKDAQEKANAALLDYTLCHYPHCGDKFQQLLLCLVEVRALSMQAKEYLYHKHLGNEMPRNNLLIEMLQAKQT

Experiment [4] can be described thus: compounds suppressing VP16-driven luciferase signal – cell-based, luminescence, high throughput, counter-screen for LRH-1 inverse agonist project (AID 651615; in the data active = inhibition above about 33%). As to conditions: Gal4-VP16 luciferase reporter cells, at 3.6 µM, hits give high values.
In experiment [5] the test system is transactivating tegument protein VP16 (Human herpesvirus 1). The experiment is described as follows: compounds suppressing VP16-driven luciferase signal – cell-based, luminescence, single concentration, counter-screen for SRC2 inhibitor project (AID 652007; in the data active = inhibition above about 36%). The note with it: cell-based VP16 transactivation luciferase reporter, at 8.9 µM, hits give high values.
In experiment [6] the target is Nuclear receptor coactivator 2 (Homo sapiens) (UniProt Q15596). The experiment in a line: inhibition of GAL4-SRC2 driven luciferase expression – cell-based, luminescence, HEK293, triplicate, confirmation (AID 652008;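 active = mean inhibition above 46.5%, the solvent-only control mean plus 3 SD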;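 also: 0% = DMSO-treated cells and 100% = Gossypol at 36 µM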). The note with it: HEK293 GAL4-SRC2 luciferase reporter, at 8.9 µM, hits give high values.
Chain of Nuclear receptor coactivator 2 (Homo sapiens) (Q15596 whole entry, looked up, the tested form may be a part): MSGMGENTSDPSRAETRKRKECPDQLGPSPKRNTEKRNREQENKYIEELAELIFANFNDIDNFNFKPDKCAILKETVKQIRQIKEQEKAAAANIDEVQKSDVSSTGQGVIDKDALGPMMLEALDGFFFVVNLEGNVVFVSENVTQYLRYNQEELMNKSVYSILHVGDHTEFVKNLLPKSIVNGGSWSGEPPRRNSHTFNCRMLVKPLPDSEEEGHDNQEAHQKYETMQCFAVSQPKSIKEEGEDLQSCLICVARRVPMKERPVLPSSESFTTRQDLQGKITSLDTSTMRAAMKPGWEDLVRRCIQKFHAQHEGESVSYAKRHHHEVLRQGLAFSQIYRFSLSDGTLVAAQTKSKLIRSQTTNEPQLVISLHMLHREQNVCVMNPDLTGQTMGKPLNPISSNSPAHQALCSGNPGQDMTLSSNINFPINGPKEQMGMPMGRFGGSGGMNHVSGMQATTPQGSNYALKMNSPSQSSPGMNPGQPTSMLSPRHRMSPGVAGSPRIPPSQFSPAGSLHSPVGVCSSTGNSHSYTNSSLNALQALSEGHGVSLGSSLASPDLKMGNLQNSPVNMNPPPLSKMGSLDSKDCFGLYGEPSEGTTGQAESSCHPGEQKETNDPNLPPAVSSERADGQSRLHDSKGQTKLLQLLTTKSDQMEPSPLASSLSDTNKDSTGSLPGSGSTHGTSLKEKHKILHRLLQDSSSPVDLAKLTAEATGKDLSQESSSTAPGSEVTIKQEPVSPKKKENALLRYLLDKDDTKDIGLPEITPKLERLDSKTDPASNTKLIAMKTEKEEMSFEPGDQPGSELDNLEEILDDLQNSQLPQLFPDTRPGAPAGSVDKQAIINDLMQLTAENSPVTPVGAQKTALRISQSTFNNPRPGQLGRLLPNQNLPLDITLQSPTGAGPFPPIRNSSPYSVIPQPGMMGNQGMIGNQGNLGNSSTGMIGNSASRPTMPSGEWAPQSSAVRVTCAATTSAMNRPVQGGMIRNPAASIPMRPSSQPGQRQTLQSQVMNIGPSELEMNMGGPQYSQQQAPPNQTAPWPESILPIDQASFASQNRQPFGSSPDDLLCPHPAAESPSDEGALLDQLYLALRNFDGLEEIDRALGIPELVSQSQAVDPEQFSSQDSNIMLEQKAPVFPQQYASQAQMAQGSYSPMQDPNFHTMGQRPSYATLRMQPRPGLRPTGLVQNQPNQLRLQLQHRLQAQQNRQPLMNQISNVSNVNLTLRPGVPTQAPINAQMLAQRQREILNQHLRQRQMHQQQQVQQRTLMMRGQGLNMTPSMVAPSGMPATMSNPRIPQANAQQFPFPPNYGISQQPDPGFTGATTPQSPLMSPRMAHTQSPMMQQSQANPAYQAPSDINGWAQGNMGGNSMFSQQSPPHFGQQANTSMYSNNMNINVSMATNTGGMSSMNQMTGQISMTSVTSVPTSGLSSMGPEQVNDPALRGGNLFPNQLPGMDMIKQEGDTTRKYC

Values without a mark were called inactive. The source made the active and inactive calls. Rule as the data show it, unless noted: active = inhibition above about 28%; inactive = the rest.

Chain of Nuclear receptor subfamily 5 group A member 2 (Homo sapiens) (O00482 whole entry, looked up): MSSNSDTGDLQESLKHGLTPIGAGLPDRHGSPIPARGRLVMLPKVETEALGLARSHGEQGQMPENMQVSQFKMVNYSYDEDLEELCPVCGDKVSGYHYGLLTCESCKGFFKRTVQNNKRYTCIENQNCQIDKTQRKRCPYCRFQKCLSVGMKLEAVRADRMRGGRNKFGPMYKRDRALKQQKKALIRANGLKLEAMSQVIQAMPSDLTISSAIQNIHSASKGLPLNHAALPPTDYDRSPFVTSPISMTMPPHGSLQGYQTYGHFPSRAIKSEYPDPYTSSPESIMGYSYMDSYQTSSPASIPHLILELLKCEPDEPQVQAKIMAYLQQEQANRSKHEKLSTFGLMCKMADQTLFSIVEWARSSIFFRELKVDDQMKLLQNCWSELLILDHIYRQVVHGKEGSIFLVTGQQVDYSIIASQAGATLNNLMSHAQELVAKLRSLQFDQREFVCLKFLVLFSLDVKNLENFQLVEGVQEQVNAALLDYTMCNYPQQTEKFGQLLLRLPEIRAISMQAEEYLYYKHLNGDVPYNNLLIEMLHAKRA

Consider `CC1=C(O)C(=O)C=C2C1=CC=C1C2(C)CCC2(C)C3CC(C)(C(=O)O)CCC3(C)CCC12C` (stereo not given), for which the inhibition in experiment [1] is 91.6% (active); in experiment [2] it was 106% (active); in experiment [3], 96.7% (active); in experiment [4], 89.5% (active).
For the molecule `COC1C(O)C(C)OC(OC2CCC3(C)C(CCC4C3C(O)CC3(C)C(C5=CC(=O)OC5)CCC43O)C2)C1O` (stereo not given), the inhibition was 97.3% (active) in experiment [1]; 110% (active) in experiment [2]; 98.8% (active) in experiment [3]; 91.1% (active) in experiment [4]; 57.6% (active) in experiment [5]; 22.7% in experiment [6].
Take `C=C1[C@@H](C)[C@H]2[C@H](Cc3ccccc3)NC(=O)[C@]23OC(=O)/C=C/[C@H](O)CCC[C@@H](C)C/C=C/[C@H]3[C@@H]1O`: the inhibition was 52.7% (active) in experiment [1], 27.9% in experiment [2], 44.3% (active) in experiment [3] and 27% in experiment [4].
For `CC1=CC(O)C(O)C2(C)C1CC1OC(=O)CC3C(C)C(O)C(=O)C2C13CO` (stereo not given) the same measures were 18.7%, 43% (active), 45.9% (active) and -0.77%.
As to `CC(C)N(C(=O)CCl)c1ccccc1`, the inhibition in experiment [1] is 19.8%; in experiment [2] it was 54.8% (active); in experiment [3], 51.7% (active); in experiment [4], -6.55%.
With `CCOC(=O)[C@]12Cc3cc(Cl)ccc3[C@H]1N(C1CCCCC1)C(=O)c1cc(OC)ccc12`, the inhibition in experiment [1] was 87.5% (active); in experiment [2], 105% (active); in experiment [3], 93.1% (active); in experiment [4] it was 87.7% (active).
In the case of `CC1OC(OC2C=C3CCC4C(CCC5(C)C(c6ccc(=O)oc6)CCC45O)C3(C)CC2)C(O)C(OC2OC(CO)C(O)C(O)C2O)C1O` (stereo not given), the inhibition is 95.6% (active) in experiment [1]; 110% (active) in experiment [2]; 97.2% (active) in experiment [3]; 94.4% (active) in experiment [4]; 63.6% (active) in experiment [5]; 48.1% (active) in experiment [6].
For the molecule `CC[n+]1c(/C=C/C=C/c2ccc(N(C)C)cc2)sc2ccccc21`, the inhibition in experiment [1] was 54% (active); in experiment [2], 104% (active); in experiment [3] it was 86.4% (active); in experiment [4], 86.5% (active).
As to `CC1CCN(C(=O)CCl)CC1`, the inhibition is 21.1% in experiment [1], 58.2% (active) in experiment [2], 57% (active) in experiment [3] and -7.83% in experiment [4].
Take `CCOC(=O)c1c(C)n(CC(O)CN2CCOCC2)c2cc(Br)c(OC)cc12` (stereo not given): the inhibition in experiment [1] was 22%; in experiment [2], 57.1% (active); in experiment [3], 47.9% (active); in experiment [4], -12.2%.
Turning to `N#CCCn1cc(C(=O)Nc2ccccc2Cl)c(-c2ccc([N+](=O)[O-])cc2)n1`, the inhibition in experiment [1] is 16.9%; in experiment [2] it was 57.2% (active); in experiment [3], 59.8% (active); in experiment [4], -6.5%.
In the same order, the values of `C=C1C(=O)O[C@@H]2C[C@@H](C)[C@@H]3C4OC4C(=O)[C@@]3(C)[C@@H](O)[C@H]12` (stereo not given in full) are -30%, 60.7% (active), 67.9% (active) and 82.8% (active).
As to `COc1ccc(NS(=O)(=O)c2ccc(OCC(=O)N3CCN(C)CC3)cc2)cc1Cl`, the inhibition was 2.1% in experiment [1], 48.2% (active) in experiment [2], 34.7% in experiment [3] and 3.62% in experiment [4].
For `CCOC(=O)[C@]12Cc3cc(Cl)ccc3[C@H]1N(C1CCCCC1)C(=O)c1ccccc12` the same measures were 80.2% (active), 107% (active), 89.1% (active) and 92.8% (active).
Regarding `COC(=O)C(C)Oc1cc(C)cc2oc(=O)c3c(c12)CCCC3` (stereo not given), the inhibition is 14.4% in experiment [1], 63.3% (active) in experiment [2], 55.9% (active) in experiment [3] and -29.8% in experiment [4].
In the case of `Cc1cc(OCC(=O)OC(C)C)c2c3c(c(=O)oc2c1)CCCC3`, the inhibition in experiment [1] is 14.7%; in experiment [2], 57.9% (active); in experiment [3] it was 54.9% (active); in experiment [4], -9.99%.
In the same order, the values of `CN1C(=O)C(=Cc2ccc(N3CCCCCC3)cc2)C(=O)N(C)C1=O` are 9.79%, 57% (active), 48.1% (active) and -4.85%.
With `COC(=O)C12CCc3c(ccc4cc(OC)ccc34)C1=CC(=O)C2` (stereo not given), the inhibition in experiment [1] was 0.25%; in experiment [2], 12.9%; in experiment [3], 25.3%; in experiment [4], -1.27%.
For `Cc1nn(Cc2ccccc2)c(C)c1C(=O)OCC(=O)Nc1ccccc1SCC#N` the same measures were -1.13%, 58.8% (active), 52.9% (active) and 2%.
With `COC(=O)C(C)Oc1cc(C)cc2oc(=O)c3c(c12)CCC3` (stereo not given), the inhibition was 47.8% (active) in experiment [1], 76.3% (active) in experiment [2], 67.7% (active) in experiment [3] and -163% in experiment [4].
In the same order, the values of `CCC(C)N1C(=O)/C(=C\c2ccc(N3CCCCCC3)cc2)C(=O)NC1=S` (stereo not given) are 1.31%, 58.9% (active), 40.2% and -2.53%.
On to `CC(=O)OC(C)(C)/C=C/C(=O)C(C)(O)C1C(O)CC2(C)C3CC=C4C(CC(O)C(=O)C4(C)C)C3(C)C(=O)CC12C` (stereo not given), for which the inhibition was 66% (active) in experiment [1], 56.8% (active) in experiment [2], 59.2% (active) in experiment [3] and 59.7% (active) in experiment [4].
In the same order, the values of `CC(=O)O[C@H]1C(=O)[C@@]2(C)C([C@H](OC(=O)c3ccccc3)[C@]3(O)C[C@H](OC(=O)[C@H](O)[C@@H](NC(=O)Cc4ccccc4)c4ccccc4)C(C)=C1C3(C)C)[C@]1(OC(C)=O)CO[C@@H]1C[C@@H]2O` (stereo not given in full) are 50.1% (active), 45.2% (active), 54.9% (active) and 36.1% (active).
`COc1cc2c(cc1OC)[C@@H]1C(=O)c3ccc4c(c3O[C@@H]1CO2)C[C@H](C(C)C)O4`: the inhibition in experiment [1] is 34.2% (active); in experiment [2], 68.7% (active); in experiment [3], 61.4% (active); in experiment [4] it was 57.4% (active).
